Test [1] can be described thus: small molecules captured by biotinylated probe aFSTL3 – biochemical, small-molecule microarray, fluorescence 635/667, stem cell growth factor project, primary screen (AID 1064).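 Note: measures binding of the biotinylated anti-FSTL3 antibody to printed compounds.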 To be noted: higher = more signal.
Test [2] is described as follows: binders from COS7 lysate, DM2A8 probe, primary screen, torsin A project, cell lysate, small-molecule microarray, fluorescence 635/667 (AID 1065). Particulars: higher = more signal, COS7 lysate expressing mutant human TOR1A.
The nature of test [3]: small molecules captured by biotinylated probe aFGF2 – biochemical, small-molecule microarray, fluorescence 635/667, stem cell growth factor project, primary screen (AID 1067).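 Note: measures binding of biotinylated aFGF2 protein to printed compounds on slides; z-score merges feature fluorescence and signal-to-noise across triplicate slides.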 Particulars: higher = more signal.
Test [4] can be described thus: small molecules captured by biotinylated probe aFGF10 – biochemical, small-molecule microarray, fluorescence 635/667, stem cell growth factor project, primary screen (AID 1071).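 Note: score merges 667 nm spot intensity and signal to noise from triplicate slides.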 To be noted: higher = more signal.
Test [5] deals with Neurogenic locus notch homolog protein 2 (Homo sapiens) (UniProt Q04721). Kind of test: small molecules binding Notch2 protein – biochemical, small-molecule microarray, 635 nm fluorescence, stem cell growth factors, primary screen (AID 1073). To be noted: higher = more signal.
Neurogenic locus notch homolog protein 2 (Homo sapiens), sequence (Q04721 whole entry, looked up, canonical isoform): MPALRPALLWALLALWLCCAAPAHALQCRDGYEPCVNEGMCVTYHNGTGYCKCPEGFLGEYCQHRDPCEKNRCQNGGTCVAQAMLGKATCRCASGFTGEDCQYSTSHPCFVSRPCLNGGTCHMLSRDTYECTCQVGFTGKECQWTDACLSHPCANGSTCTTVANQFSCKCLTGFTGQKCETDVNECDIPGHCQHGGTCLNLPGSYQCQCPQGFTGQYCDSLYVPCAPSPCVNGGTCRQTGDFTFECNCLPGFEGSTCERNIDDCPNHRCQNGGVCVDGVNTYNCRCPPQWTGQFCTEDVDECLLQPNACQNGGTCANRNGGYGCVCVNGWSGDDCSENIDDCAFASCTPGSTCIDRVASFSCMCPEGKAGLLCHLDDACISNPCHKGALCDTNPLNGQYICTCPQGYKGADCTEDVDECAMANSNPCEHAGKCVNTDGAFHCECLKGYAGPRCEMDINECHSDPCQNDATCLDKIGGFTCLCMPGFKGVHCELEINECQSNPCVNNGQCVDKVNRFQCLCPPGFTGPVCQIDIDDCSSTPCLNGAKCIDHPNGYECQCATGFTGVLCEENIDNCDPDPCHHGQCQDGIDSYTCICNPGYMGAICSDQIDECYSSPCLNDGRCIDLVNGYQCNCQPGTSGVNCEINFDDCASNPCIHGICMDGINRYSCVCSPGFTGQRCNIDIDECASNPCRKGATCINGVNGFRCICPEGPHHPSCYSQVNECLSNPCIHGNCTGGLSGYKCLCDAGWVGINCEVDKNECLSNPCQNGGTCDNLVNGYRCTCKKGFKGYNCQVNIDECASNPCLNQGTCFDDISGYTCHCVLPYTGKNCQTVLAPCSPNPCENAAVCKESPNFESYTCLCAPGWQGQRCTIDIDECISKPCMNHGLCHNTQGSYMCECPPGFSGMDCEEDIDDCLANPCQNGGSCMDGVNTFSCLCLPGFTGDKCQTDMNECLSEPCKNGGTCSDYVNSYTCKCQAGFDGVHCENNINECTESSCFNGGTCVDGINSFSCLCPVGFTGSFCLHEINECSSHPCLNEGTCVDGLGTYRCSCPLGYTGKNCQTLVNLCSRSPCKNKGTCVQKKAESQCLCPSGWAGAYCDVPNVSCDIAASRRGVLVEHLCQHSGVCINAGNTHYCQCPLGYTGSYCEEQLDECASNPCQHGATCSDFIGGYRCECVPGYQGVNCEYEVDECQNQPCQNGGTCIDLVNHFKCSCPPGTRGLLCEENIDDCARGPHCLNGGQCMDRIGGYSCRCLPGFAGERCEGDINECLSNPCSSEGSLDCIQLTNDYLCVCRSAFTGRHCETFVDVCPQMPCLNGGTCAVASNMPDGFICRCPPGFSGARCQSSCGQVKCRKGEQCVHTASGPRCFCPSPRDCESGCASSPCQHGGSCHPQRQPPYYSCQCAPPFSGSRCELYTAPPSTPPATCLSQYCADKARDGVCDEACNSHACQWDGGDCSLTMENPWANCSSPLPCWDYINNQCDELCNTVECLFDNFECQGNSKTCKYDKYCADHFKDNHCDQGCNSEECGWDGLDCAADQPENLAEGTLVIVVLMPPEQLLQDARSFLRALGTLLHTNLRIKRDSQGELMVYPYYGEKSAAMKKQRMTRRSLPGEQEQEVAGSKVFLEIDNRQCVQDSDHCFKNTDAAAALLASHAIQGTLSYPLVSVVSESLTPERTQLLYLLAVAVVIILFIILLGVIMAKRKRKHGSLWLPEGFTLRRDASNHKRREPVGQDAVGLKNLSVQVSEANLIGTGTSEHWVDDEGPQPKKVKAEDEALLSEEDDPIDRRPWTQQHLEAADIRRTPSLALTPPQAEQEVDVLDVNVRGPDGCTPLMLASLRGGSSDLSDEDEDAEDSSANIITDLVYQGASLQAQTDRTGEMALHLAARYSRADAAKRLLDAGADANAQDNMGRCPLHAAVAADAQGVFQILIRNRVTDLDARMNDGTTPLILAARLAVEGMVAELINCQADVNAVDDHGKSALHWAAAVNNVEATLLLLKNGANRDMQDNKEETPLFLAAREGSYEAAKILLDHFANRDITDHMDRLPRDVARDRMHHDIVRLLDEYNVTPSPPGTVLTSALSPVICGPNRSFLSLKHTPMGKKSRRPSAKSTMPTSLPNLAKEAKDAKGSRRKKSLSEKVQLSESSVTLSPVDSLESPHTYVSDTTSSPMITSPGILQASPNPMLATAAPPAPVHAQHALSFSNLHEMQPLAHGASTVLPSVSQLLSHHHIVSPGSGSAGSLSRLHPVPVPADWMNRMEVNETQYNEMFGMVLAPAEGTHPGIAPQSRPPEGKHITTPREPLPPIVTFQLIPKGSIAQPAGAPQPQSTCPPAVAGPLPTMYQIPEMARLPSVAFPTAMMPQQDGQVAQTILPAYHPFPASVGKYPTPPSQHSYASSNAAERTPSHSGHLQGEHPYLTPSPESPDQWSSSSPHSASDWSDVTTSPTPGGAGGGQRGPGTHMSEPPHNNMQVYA
Test [6] has as its target Pro-neuregulin-1, membrane-bound isoform (Homo sapiens) (UniProt Q02297). Kind of test: small molecules binding neuregulin-1 protein – biochemical, small-molecule microarray, fluorescence 635/667, psychiatric disease protein project, primary screen (AID 1075).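 Note: score combines 667 nm spot fluorescence with signal to noise.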 Particulars: NRG1 binding, 635 nm fluorescence, higher = more signal.
Test [7] has as its system Neuregulin-1 EGF-like domain. The test can be described thus: small molecules binding NRG1 EGF domain – biochemical, small-molecule microarray, 635 nm fluorescence, primary screen (AID 1081).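 Note: binding of the protein to compounds printed on small-molecule microarray slides.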 Particulars: higher = more signal.
Test [8] can be described thus: FRG1 expression reporter modulators in myotubes – cell-based, C2C12 myotubes, firefly/Renilla luciferase, luminescence, FRG1 inhibition for FSHD, primary screen (AID 1084). To be noted: FRG1 promoter luciferase, higher = more signal, called active from +8 up or from −8 down.
Test [9] is described as follows: small molecules captured by biotinylated probe aFST – biochemical, small-molecule microarray, fluorescence 635/667, stem cell growth factor project, primary screen (AID 1086).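 Note: score merges 667 nm fluorescence with signal-to-noise of each printed compound spot.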 To be noted: higher = more signal.
Test [10] can be described thus: binders of probe aHhip on microarray, primary screen, stem cell growth factor project, biochemical, small-molecule microarray, fluorescence 635/667 (AID 1087).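 Note: score merges spot fluorescence at 667nm with spot signal to noise ratio.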 Particulars: higher = more signal.
The test system of test [11] is PRMT1 (protein arginine N-methyltransferase 1). The test can be described thus: small molecules binding arginine methyltransferase PRMT1 – biochemical, small-molecule microarray, 635 nm fluorescence, primary screen (AID 1088).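 Note: binding of Prmt1 protein to compounds spotted on small-molecule microarray slides.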 Particulars: higher = more signal.
Test [12] in a line: growth effects on S. cerevisiae YJM789 – YJM789 clinical isolate, OD600, 24 h, basal, primary screen (AID 1089).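 Note: growth of clinical yeast isolate S. cerevisiae YJM 789 seeded 1000 cells per well; test concentration not given here.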 Particulars: higher = more signal, called active from +8 up or from −8 down.
Test [13] in a line: S. pombe growth modifiers, basal conditions – strain 972, OD600, 24 h, no modulator, primary screen (AID 1090).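 Note: basal condition with compound alone and no growth modifier present; test concentration not given here.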 To be noted: S. pombe 972 growth, higher = more signal, called active from +8 up or from −8 down.
Test [14] can be described thus: budding yeast growth modifiers under rapamycin – strain BY4716, OD600, 96 h, primary screen (AID 1091). Note: test concentration not given here. To be noted: S. cerevisiae BY4716 + rapamycin, higher = more signal, called active from +8 up or from −8 down.
Test [15] has as its target Torsin-1A-interacting protein 2 (Homo sapiens) (UniProt Q8NFQ8). The test can be described thus: small molecules binding lysate-expressed LULL1 – cell lysate, human LULL1 lysate, 635/667 nm fluorescence, primary screen (AID 1092).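 Note: score merges per-feature 667 nm fluorescence with signal-to-noise.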 Particulars: small-molecule microarray, hLULL1 lysate binding, 635 nm fluorescence; higher = more signal.
The nature of test [16]: optical density change of DRC41 E. coli – strain DRC41, OD650, 24 h, E. coli filamentation project, primary screen (AID 1093).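 Note: MC1000 strain lacking acrAB efflux and sulA so SOS filamentation is blocked; test concentration not given here.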 Particulars: E. coli DRC41 growth, higher = more signal, called active from +8 up or from −8 down.
Test [17] in a line: probe aLefty2 binding to arrayed compounds – biochemical, biotinylated probe, 635/667 nm fluorescence, primary screen (AID 1094).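 Note: score merges spot fluorescence near 667 nm with spot signal-to-noise ratio.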 Particulars: small-molecule microarray, higher = more signal.
Test [18] has as its system Noggin (protein binding on small-molecule microarray). The test can be described thus: small molecules binding Noggin protein – biochemical, 635/667 nm fluorescence, primary screen (AID 1095).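 Note: score merges 667 nm feature fluorescence with signal to noise over triplicate slides.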 Particulars: 635 nm fluorescence, higher = more signal.
Test [19] has as its target Neurogenic locus notch homolog protein 3 (Homo sapiens) (UniProt Q9UM47). The test can be described thus: small molecules binding NOTCH3 protein – biochemical, 635/667 nm fluorescence, primary screen (AID 1096). To be noted: small-molecule microarray, 635 nm fluorescence, higher = more signal.
Test [20] is described as follows: probe aEGFR binding to arrayed compounds – biochemical, biotinylated probe, 635/667 nm fluorescence, primary screen (AID 1097).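 Note: probe is a biotinylated anti-EGFR antibody binding compounds printed on slides; score combines fluorescence near 667 nm and signal to noise of each spot.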 Particulars: small-molecule microarray, higher = more signal.

“And” between values parts separate entries of the source, which are not always exact repeats. Identical values can stand only once. The source made the active and inactive calls.

Pro-neuregulin-1, membrane-bound isoform (Homo sapiens), sequence (Q02297 whole entry, looked up, the tested form may be a part, canonical isoform): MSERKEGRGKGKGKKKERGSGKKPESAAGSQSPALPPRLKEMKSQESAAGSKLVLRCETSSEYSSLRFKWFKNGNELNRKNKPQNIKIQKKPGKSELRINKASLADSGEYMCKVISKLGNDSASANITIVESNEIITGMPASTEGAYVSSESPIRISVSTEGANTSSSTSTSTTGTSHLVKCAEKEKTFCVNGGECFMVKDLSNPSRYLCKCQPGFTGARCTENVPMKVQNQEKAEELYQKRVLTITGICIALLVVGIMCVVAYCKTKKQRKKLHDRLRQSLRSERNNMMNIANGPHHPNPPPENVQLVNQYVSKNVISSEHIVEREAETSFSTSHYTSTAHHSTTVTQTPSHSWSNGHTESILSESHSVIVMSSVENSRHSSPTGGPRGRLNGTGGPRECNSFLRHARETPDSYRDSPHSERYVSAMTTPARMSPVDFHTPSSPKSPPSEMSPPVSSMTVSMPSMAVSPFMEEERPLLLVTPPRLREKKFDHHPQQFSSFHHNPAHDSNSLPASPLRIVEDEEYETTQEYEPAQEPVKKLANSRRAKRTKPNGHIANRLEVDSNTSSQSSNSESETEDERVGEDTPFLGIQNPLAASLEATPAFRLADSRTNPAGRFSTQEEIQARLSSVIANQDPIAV
Torsin-1A-interacting protein 2 (Homo sapiens), sequence (Q8NFQ8 whole entry, looked up): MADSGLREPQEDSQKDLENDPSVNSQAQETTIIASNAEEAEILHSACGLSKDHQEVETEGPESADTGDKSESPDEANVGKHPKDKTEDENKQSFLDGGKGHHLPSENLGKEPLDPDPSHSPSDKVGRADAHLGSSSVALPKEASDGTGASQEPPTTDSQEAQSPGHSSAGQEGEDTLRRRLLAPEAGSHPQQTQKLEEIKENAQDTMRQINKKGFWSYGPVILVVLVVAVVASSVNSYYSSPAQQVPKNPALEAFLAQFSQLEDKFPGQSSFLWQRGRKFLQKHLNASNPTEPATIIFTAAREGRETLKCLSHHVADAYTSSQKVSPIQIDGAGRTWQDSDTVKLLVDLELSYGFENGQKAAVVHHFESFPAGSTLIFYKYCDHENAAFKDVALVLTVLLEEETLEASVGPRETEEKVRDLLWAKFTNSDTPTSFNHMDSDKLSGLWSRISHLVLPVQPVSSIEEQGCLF

On to `COC(=O)C1=C(C)N(Cc2ccccc2)[C@]23O[C@](C(=O)OC)(C(=O)N2[C@@H]1c1ccccc1)[C@@H](C(=O)OC)[C@H]3C(=O)OC`, for which the composite z-score in test [1] is 0.202 and -0.441; in test [2], -0.295 and -0.1; in test [3], -0.112 and -0.0712; in test [4] it was -0.204 and 0.255; in test [5], -0.481 and 0.25; in test [6], 0.943 and -0.386. Besides, the composite z-score in [7] was 0.393 and 0.208; in test [9], -0.243 and -0.0583; in test [10], -0.137 and -0.189; in test [11] it was -0.584 and 0.5; in [15], 0.19 and 0.0032; in test [17] it was -0.277 and -0.259. Moreover, the composite z-score was -0.803 and 0.77 in [18]; -1.21 and 0.287 in test [19]; -0.173 and -0.115 in test [20]. In addition, the z-score is -0.125 (inactive) and -0.101 (inactive) in test [8]; 0.464 (inactive) and 0.457 (inactive) in test [12]; -0.0252 (inactive) and -0.671 (inactive) in [13]; 0.667 (inactive) and 0.334 (inactive) in test [14]; 0.305 (inactive) and 0.28 (inactive) in [16].
Consider `CC(C)[Si]1(C(C)C)OCc2cc(C3CC3)nc(CCc3ccccc3)c21`, for which the composite z-score in test [1] was -0.141 and -0.208; in test [2] it was -0.305 and 0.114; in test [3], -0.0412 and -0.16; in test [4], -0.124 and 0.172; in [5], 0.0069 and 0.589; in [6], -0.352 and -0.0692. For the same compound, the composite z-score was -1.21 and -0.253 in test [7]; 0.0391 and 0.169 in [9]; -0.0237 and -0.118 in test [10]; -0.834 and 0.139 in test [11]; -0.597 and 0.259 in test [15]; -0.22 and -0.0956 in test [17]. The composite z-score in test [18] is -0.27 and 0.258; in test [19] it was -0.149 and 0.351; in test [20] it was -0.109 and -0.0147. For the same compound, the z-score in test [8] was -0.218 (inactive) and 0.53 (inactive); in test [12], 0.289 (inactive) and 0.35 (inactive); in test [13], -1.32 (inactive) and 0.134 (inactive); in [14], 0.725 (inactive) and 0.474 (inactive); in test [16], -0.102 (inactive) and -1.01 (inactive).
As to `C=CCN(Cc1ccccc1)C(=O)C(c1cccs1)N(C(=O)/C=C\C(=O)O)c1c(Cl)cccc1CO` (stereo not given), the composite z-score is 0.233 and 1.13 in test [1]; -0.778 and -1.07 in [2]; -0.241 and -0.193 in test [3]; -1.08 and -2.14 in [4]; -1.53 and -2.16 in test [5]; -0.984 and -1.12 in test [6]. Besides, the composite z-score in [7] is 0.462 and -0.851; in test [9], -1.91 and -1.01; in [10], -0.549 and -0.38; in [11], -0.716 and -1.9; in test [15] it was -1.36 and -0.736; in test [17] it was -0.128 and -0.121. The composite z-score in [18] is -2.28 and -3.61; in test [19], -1 and -1.49; in test [20], -0.252 and -0.359. For the same compound, the z-score in [8] is -0.0406 (inactive) and 0.885 (inactive); in test [12], 0.506 (inactive) and -0.555 (inactive); in [13] it was 0.172 (inactive) and 0.261 (inactive); in test [14], 0.23 (inactive) and -0.457 (inactive); in test [16] it was 2.07 (inactive) and -0.369 (inactive).
Consider `C=CCN(CCCC)C(=O)C1N(CCCCCCO)C(=O)C2C(C(=O)O)C3C=CC21O3` (stereo not given), for which the composite z-score in test [1] was 1.42 and 1.34; in [2], -0.0373 and -0.98; in [3], -0.153 and -0.112; in test [4], -0.0134 and -0.092; in test [5], -2.57 and -2.12; in [6], -0.506 and 0.0117. Also, the composite z-score was 0.796 and 1.46 in test [7]; -1.41 and -0.957 in [9]; -0.383 and -0.204 in test [10]; -0.448 and -0.52 in test [11]; -0.179 and 2.36 in test [15]; 0.0397 and -0.0936 in test [17]. The composite z-score in test [18] is -3.5 and -2.6; in [19] it was -1.8 and -1.2; in [20] it was -0.485 and -0.356. For the same compound, the z-score in test [8] is 0.591 (inactive) and 0.91 (inactive); in test [12] it was 0.0812 (inactive) and -0.104 (inactive); in [13], 0.496 (inactive) and -0.0666 (inactive); in [14], -0.282 (inactive) and -0.642 (inactive); in test [16] it was -0.909 (inactive) and -0.855 (inactive).
